ssDAF-12 act: S. stercoralis DAF-12 nuclear receptor activators, primary screen, cell-based, luminescence, HEK293, GRIP1 co-expression, lit1-tk-luc; activation, % at 6.8 µM; HEK293 ssDAF-12/GRIP1 lit1-tk-luc reporter; % of 3 µM dafachronic acid response; AID 652126, 2013; Nuclear hormone receptor DAF-12 (Strongyloides stercoralis); hit rate 1% among 370,000;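 active means activation above the mean over all tested compounds plus 3 SD, cut at about 0.9% in these data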;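 further: 0% = DMSO-only wells and 100% = 3 µM delta7-dafachronic acid wells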
hcDAF-12 act: H. contortus DAF-12 nuclear receptor activators, primary screen, cell-based, luminescence, HEK293, lit1-tk-luc reporter. hit rate 1.4% among 370,000. HEK293 hcDAF-12 lit1-tk-luc reporter; 0% DMSO, 100% Δ7-dafachronic acid. AID 652067, 2013. activation, % at 6.8 µM;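 active means activation above the mean of all tested compounds plus 3 SD, cut at about 5.5% in these data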;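 further: 100% = response to 3 µM Δ7-dafachronic acid high control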
hgDAF12 agonist: H. glycines DAF-12 receptor agonists, primary screen, cell-based, luminescence, HEK293, GAL4 fusion, UAS-luciferase; hit rate 1.8% among 370,000; HEK293 GAL4-hgDAF12 UAS-luciferase reporter, agonist luminescence; normalized to butyrate control; activation, % at 6.8 µM; Nuclear hormone receptor DAF-12 (Heterodera glycines), GAL4 fusion;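 active means activation above a cutoff set at the mean of all screened compounds plus 3 SD, cut at about 10% in these data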;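 further: 0% = DMSO wells and 100% = sodium butyrate wells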
DAX1 inh-1: DAX1 (NR0B1) inhibitors, primary screen, cell-based, HEK293, Gal4-DAX1, luciferase luminescence | inhibition, % at 6.75 µM | AID 504766, 2011 | HEK293 Gal4-DAX1 luciferase reporter | hit rate 0.99% among 340,000;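 active means inhibition above the mean over all tested compounds plus 3 SD, cut at about 4.2% in these data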;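 further: 0% = DAX1-transfected cells with DMSO and 100% = empty-vector control cells with DMSO; inhibition shows as a rise in luminescence from relieved DAX1 repression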
Target sequence (P51843 207-470 limits assumed): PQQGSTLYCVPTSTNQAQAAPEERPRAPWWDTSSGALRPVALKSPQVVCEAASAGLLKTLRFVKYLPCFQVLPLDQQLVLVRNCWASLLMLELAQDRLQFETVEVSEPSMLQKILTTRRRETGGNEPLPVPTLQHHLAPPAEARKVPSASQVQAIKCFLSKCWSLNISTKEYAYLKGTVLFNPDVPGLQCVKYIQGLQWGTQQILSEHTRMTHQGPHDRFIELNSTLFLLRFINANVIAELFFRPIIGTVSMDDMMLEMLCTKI
DAX1 inh-2: DAX1 (NR0B1) inhibitors on StAR promoter, primary screen, cell-based, luminescence, SF-1 (NR5A1), full-length DAX-1; hit rate 1.1% among 370,000; inhibition, % at 6.8 µM; HEK293T StAR-luciferase reporter, SF-1/DAX-1 repression relief;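 active means inhibition above the mean over all tested compounds plus 3 SD, cut at about 3.6% in these data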;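 further: 0% = DAX-1 cells with DMSO and 100% = cells lacking DAX-1 with DMSO; higher inhibition means more luminescence from relief of DAX-1 repression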
FXN GAA850 act: FXN promoter activators, primary screen, cell-based, luciferase luminescence, HEK293 lucGAA850; HEK293 lucGAA850 FXN promoter luciferase reporter, 24 h; percent of 10 µM SAHA response; activation, % at 6 µM; hit rate 0.56% among 360,000; AID 540364, 2011;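 active means activation above the average of all compounds screened plus 3 SD, cutoff fixed separately per campaign, cut at about 7.5% in these data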;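 further: 0% = DMSO wells and 100% = 10 µM SAHA wells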
GAA30 FXN cntr: GAA30 FXN promoter activators, confirmation, counter-screen for GAA850 frataxin promoter activator project, cell-based, luminescence, HEK293, lucGAA30, triplicate | HEK293 lucGAA30 FXN promoter luciferase, 24 h; DMSO = 0%, 5 µM ipriflavone = 100% | activation, % at 6 µM | shares compounds with FXN GAA850 act | hit rate 66% among 1,900;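 active means mean activation above the mean of solvent-only control wells plus 3 SD, cut at about 22% in these data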;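 further: counterscreen of GAA850 promoter hits where activity marks nonselective or luminescence artifacts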
FXN GAA850 conf: FXN GAA850 promoter activators in reporter cells, confirmation, cell-based, luminescence, HEK293 lucGAA850, triplicate; shares compounds with FXN GAA850 act; HEK293 lucGAA850 FXN promoter luciferase reporter, 24 h; 100% = activation by SAHA; activation, % at 6 µM; hit rate 86% among 1,900; AID 588351, 2011;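 active means mean activation above a set limit taken from the primary screen, cut at about 8% in these data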;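 further: 0% = DMSO wells and 100% = 10 µM SAHA wells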
DAX1 conf: DAX1 (NR0B1) inhibitors relieving SF-1 repression, confirmation, cell-based, luminescence, HEK293T, full-length DAX-1, SF-1 activated StAR promoter. shares compounds with DAX1 inh-2. HEK293T StAR-promoter luciferase reporter, SF-1/DAX-1 repression. inhibition, % at 6.8 µM. hit rate 87% among 2,400;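 active means inhibition above the average of every tested compound plus 3 SD, cut at about 3.8% in these data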;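 further: 0% = DAX-1 cells with DMSO and 100% = no DAX-1 control cells with DMSO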
SF1 mutant ctr: StAR reporter signal changes without DAX1, counter-screen for DAX1 inhibitor project, cell-based, luminescence, AF-2 mutant SF-1, transactivation. inhibition, % at 6.8 µM. shares compounds with DAX1 inh-2. hit rate 78% among 2,400. HEK293 StAR-luciferase, SF-1 AF2 mutant;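 active means inhibition above the mean of all tested compounds plus 3 SD, cut at about 3% in these data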;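 further: 0% = DAX-1 transfected cells with DMSO and 100% = cells without DAX-1 with DMSO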
LXRb hcDAF ctr: LXR agonists, Gal4 luciferase reporter, confirmation, counter-screen for hcDAF-12 agonist project, cell-based, luminescence, HEK293, H. contortus campaign. shares compounds with hcDAF-12 act. HEK293 Gal4-LXR tk-luc reporter, 24 h; normalized: DMSO 0%, positive control 100%. activation, % at 6.8 µM. 3,400 tested, under 10 active. AID 743027, 2013;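 active means mean percent activation of the reporter above a cutoff set as the average over tested compounds plus their standard deviation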
Target sequence (P55055 whole entry, looked up, the tested form may be a part): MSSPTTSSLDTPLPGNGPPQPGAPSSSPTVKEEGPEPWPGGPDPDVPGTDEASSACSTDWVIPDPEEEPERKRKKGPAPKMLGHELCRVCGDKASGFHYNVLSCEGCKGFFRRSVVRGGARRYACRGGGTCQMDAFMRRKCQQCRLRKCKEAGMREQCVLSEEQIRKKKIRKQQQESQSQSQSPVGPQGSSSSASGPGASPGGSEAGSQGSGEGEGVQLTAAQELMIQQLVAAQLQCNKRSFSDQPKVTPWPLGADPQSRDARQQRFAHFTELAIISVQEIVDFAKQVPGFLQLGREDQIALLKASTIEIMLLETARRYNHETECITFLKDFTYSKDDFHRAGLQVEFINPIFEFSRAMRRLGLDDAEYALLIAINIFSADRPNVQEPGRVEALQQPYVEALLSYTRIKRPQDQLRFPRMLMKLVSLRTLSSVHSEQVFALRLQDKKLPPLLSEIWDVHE
hcDAF12 conf: H. contortus DAF-12 receptor agonists, confirmation, cell-based, luminescence, HEK293, lit1-tk-luc, triplicate; shares compounds with hcDAF-12 act; HEK293 hcDAF-12 lit1-tk-luc reporter; % of Δ7-dafachronic acid response; activation, % at 6.8 µM; hit rate 61% among 3,400; AID 743032, 2013;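 active means mean activation across triplicate tests above the threshold derived from the earlier primary screen, cut at about 5.5% in these data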;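 further: 0% = DMSO only wells and 100% = 3 µM Δ7-dafachronic acid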
hgDAF12 ag: H. glycines DAF-12 receptor agonists, confirmation, cell-based, luminescence, HEK293, GAL4-LBD fusion; shares compounds with hgDAF12 agonist; HEK293 GAL4-hgDAF12 luciferase reporter, agonist mode; percent of butyrate response; activation, % at 6.8 µM; hit rate 80% among 3,300; AID 743050, 2013;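 active means mean activation over triplicate wells above the hit cutoff derived from the earlier primary screen, cut at about 11% in these data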;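 further: 0% = DMSO low control and 100% = 2 mM sodium butyrate high control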
LXRb DAF12 ctr: LXR agonists, Gal4 luciferase reporter, confirmation, counter-screen for hgDAF-12 agonist project, cell-based, luminescence, HEK293, H. glycines campaign; shares compounds with hgDAF12 agonist; 24 h; activation, % at 6.8 µM; 3,300 tested, under 10 active; AID 743051, 2013;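 active means mean activation of the triplicate above a set limit carried over from the primary screen, none filed active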
Active calls of the source: *; x = no result shown. This is a sample that favours compounds with a hit; in the whole collection about 4.5% have one here.

SMILES	ssDAF-12 act	hcDAF-12 act	hgDAF12 agonist	DAX1 inh-1	DAX1 inh-2	FXN GAA850 act	GAA30 FXN cntr	FXN GAA850 conf	LXRb hcDAF ctr	hcDAF12 conf	others
CCCCCc1ccc(NC(=O)OCCN2C(=O)CCC23CCC(c2ccccc2)CC3)cc1 (stereo unspecified)	-1.1	2.9	2.5	x	2.5	x	x	x	x	x
Cc1cccc(C(=O)Nc2ccc3c(c2)nc(C)n3C)c1	0.5	3.5	9.1	0.8	3.2	1.9	x	x	x	x
Cc1sc(NC(=O)c2ccccc2)c(C#N)c1-c1ccccc1	0.2	2.1	15.7*	2.2	2.3	10.8*	111.4*	38.0*	x	x	hgDAF12 ag=11.7*;LXRb DAF12 ctr=0.5
CC(C)(C)c1ccc(/C=C/C(=O)Nc2nncs2)cc1	-0.3	7.4*	20.6*	3.4	2.8	7.6*	107.9*	39.3*	1.3	6.8*	hgDAF12 ag=12.0*;LXRb DAF12 ctr=0.8
c1ccc2nc3c(ccc4ccccc43)cc2c1	0.9*	11.9*	20.6*	1.8	4.5*	7.7*	105.8*	36.7*	1.3	11.5*	DAX1 conf=11.5*;SF1 mutant ctr=10.0*;hgDAF12 ag=16.4*;LXRb DAF12 ctr=0.6
Fc1ccc(-c2cn3cc(C(F)(F)F)cc(Cl)c3n2)cc1	3.7*	18.9*	11.9*	4.9*	6.0*	8.8*	97.4*	35.0*	1.8	22.5*	DAX1 conf=17.2*;SF1 mutant ctr=8.8*
c1cnc(SCCOc2ccc3c(c2)CCC3)nc1	-0.1	3.8	15.2*	7.6*	3.7*	8.2*	100.6*	38.0*	x	x	hgDAF12 ag=17.2*;LXRb DAF12 ctr=0.8
COC(=O)C/C=C/[C@H](C)[C@@H](NC(=O)C(F)(F)F)c1ccccc1Br	-0.9	-1.8	0.0	x	-0.1	x	x	x	x	x
Cc1cccc(C)c1Nc1nnc(SCc2nc3ccccc3s2)s1	0.9*	11.5*	13.1*	0.3	2.1	8.6*	120.8*	42.9*	0.8	11.3*
OC(c1ccc(F)c(F)c1)c1ncc(-c2cccc(C(F)(F)F)c2)[nH]1 (stereo unspecified)	-2.0	-2.2	-0.5	x	-0.9	-1.5	x	x	x	x
Cc1ccccc1NC(=O)NCCc1nc2ccccc2[nH]1	-0.7	0.8	-1.1	0.4	-0.5	-0.5	x	x	x	x
Cc1cccc(-c2cnn(-c3ccccc3)c2N)c1	-0.8	3.5	6.0	2.2	0.7	1.6	x	x	x	x
CCN(CC)CCCNC(=O)C1(N[C@@H](Cc2c[nH]c3ccccc23)C(=O)NCC(OC)OC)CCCCC1	-1.1	2.9	3.1	x	x	x	x	x	x	x
O=C(O)c1cc(-c2ccc3c(c2)OCCO3)n[nH]1	-0.8	-1.3	4.5	0.0	1.1	3.2	x	x	x	x
COc1ccccc1C(=O)NNC(=O)c1ccc2ccccc2c1	-1.1	-0.4	0.0	0.9	-0.4	1.8	x	x	x	x
COc1cc(O)c2c(=O)c(-c3ccc(O[C@@H]4O[C@H](CO)[C@@H](O)[C@H](O)[C@H]4O)cc3)coc2c1	0.9	7.2*	12.1*	1.9	1.5	9.0*	107.9*	30.8*	1.6	5.5
CN(/N=C/c1ccncc1)c1cnc2ccccc2n1	1.5*	6.6*	19.0*	1.3	4.4*	9.6*	104.8*	29.2*	0.9	10.3*	hgDAF12 ag=12.5*;LXRb DAF12 ctr=0.7
CC(=O)Nc1ccc(/C=N/Nc2nc3ccccc3s2)cc1	3.3*	17.7*	24.3*	4.8*	5.6*	8.7*	122.8*	35.9*	2.4	21.9*	DAX1 conf=15.1*;SF1 mutant ctr=9.9*
CCCNC(=O)c1oc2ccc3c(c2c1C)C(=O)CC(C)(C)O3	0.5	2.6	15.6*	0.0	2.6	7.9*	107.1*	35.6*	x	x	hgDAF12 ag=12.5*;LXRb DAF12 ctr=0.6
Clc1ccc(C=Cc2ccccn2)c(Cl)c1	1.2*	8.2*	12.9*	2.3	7.9*	7.7*	119.7*	37.0*	1.2	14.8*	DAX1 conf=11.6*;SF1 mutant ctr=6.8*
